Records with an inconclusive call do not appear. The source made the active and inactive calls. Rule for the calls: active = hit-call score of the fitted dose curve at least 0.9, where 1 is the maximum; inconclusive = response in the unintended direction; inactive = score below 0.9.
Molecular target: human LYN Proto-Oncogene, Src family Tyrosine Kinase (LynA), LYN (gene 4067) (UniProt P07948)
Assay: NVS_ENZ_hLynA: NovaScreen (NVS) Enzymatic Assay for human LYN Proto-Oncogene, Src family Tyrosine Kinase (LynA) (AID 2283173)
How it was run: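 Recombinant kinase with fluorescent substrate; product separated from substrate by electrophoretic mobility shift and read 1 h after dosing. Duplicate screen at 25 uM, then concentration-response up to 50 uM; activity scored as signal loss against DMSO.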

Chain of human LYN Proto-Oncogene, Src family Tyrosine Kinase (LynA), LYN (gene 4067) (P07948 whole entry, looked up): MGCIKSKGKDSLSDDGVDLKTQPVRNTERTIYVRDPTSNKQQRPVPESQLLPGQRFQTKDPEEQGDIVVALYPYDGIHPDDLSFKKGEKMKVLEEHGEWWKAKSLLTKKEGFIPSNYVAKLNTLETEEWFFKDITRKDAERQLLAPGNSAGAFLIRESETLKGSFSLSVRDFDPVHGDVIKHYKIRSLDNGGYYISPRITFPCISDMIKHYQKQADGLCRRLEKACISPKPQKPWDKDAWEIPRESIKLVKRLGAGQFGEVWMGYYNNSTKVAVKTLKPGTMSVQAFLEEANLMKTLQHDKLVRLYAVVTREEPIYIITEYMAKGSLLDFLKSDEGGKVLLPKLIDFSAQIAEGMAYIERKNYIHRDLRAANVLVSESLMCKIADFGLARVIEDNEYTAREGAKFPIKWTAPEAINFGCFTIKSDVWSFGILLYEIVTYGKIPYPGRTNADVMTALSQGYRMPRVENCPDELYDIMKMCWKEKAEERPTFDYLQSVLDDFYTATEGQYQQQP

**Q.** For `NC(=O)NO`, which outcome is on record?
**A.** inactive

**Q.** `CC(C)CC(C)(O)C#CC(C)(O)CC(C)C` (stereo not given) was tested. Which outcome did it give?
**A.** inactive

**Q.** How did the outcome turn out when `CC(C)CCCCCCCOC(=O)CCCCC(=O)OCCCCCCCC(C)C` was run?
**A.** inactive

Molecular target: Collagenase 3 (Homo sapiens) (UniProt P45452)
Assay: NVS_ENZ_hMMP13: NovaScreen (NVS) Enzymatic Assay for human Matrix Metalloproteinase-13 (MMP13) (AID 2283182)
How it was run: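 Recombinant MMP13 cleaving fluorescent substrate, cell-free, measured 1 h after dosing. Primary duplicate screen at 25 uM; actives tested in concentration-response up to 50 uM; loss of signal relative to DMSO.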

**Q.** With `COC(=O)c1c(Cl)c(Cl)c(C(=O)OC)c(Cl)c1Cl` as the molecule, how does the outcome read?
**A.** inactive

**Q.** For `CC(C)(O)c1coc(S(=O)(=O)NC(=O)Nc2c3c(cc4c2CCC4)CCC3)c1`, which AC50 is on record?
**A.** 20.6 µM (active)

**Q.** Which outcome does the source give for `CCCCC(CC)COC(=O)c1ccc(C(=O)OCC(CC)CCCC)cc1` (stereo not given) here?
**A.** inactive

**Q.** How did the outcome turn out when `Fc1ccccc1[C@@H](F)COC1CCC(Nc2ncnc3[nH]ncc23)CC1` (stereo not given in full) was run?
**A.** inactive

**Q.** With `CCCCCCCCCCCCCCCO` as the molecule, how does the outcome read?
**A.** inactive

**Q.** How did the outcome turn out when `CC(C)CCCCCCCOC(=O)CCCCC(=O)OCCCCCCCC(C)C` was run?
**A.** inactive

Molecular target: human Matrix Metalloproteinase-7 (MMP7), MMP7 (gene 4316) (UniProt P09237)
Assay: NVS_ENZ_hMMP7: NovaScreen (NVS) Enzymatic Assay for human Matrix Metalloproteinase-7 (MMP7) (AID 2283183)
How it was run: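 Cell-free fluorescence enzymatic assay read 1 h after compound addition, activity loss analyzed against DMSO. Primary duplicate testing at 25 uM; compounds meeting threshold rerun in singleton concentration-response up to 50 uM.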

Chain of human Matrix Metalloproteinase-7 (MMP7), MMP7 (gene 4316) (P09237 whole entry, looked up): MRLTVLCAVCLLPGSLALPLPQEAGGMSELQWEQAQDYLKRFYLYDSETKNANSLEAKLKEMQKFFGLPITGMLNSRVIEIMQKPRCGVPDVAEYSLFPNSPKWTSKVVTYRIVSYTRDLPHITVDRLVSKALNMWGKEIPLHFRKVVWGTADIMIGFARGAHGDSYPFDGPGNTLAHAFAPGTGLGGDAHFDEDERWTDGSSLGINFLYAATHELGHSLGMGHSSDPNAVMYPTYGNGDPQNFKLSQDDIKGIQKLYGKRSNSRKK

**Q.** Which AC50 does the source give for `C=CC(=C)CCC=C(C)C` here?
**A.** 6.56 µM (active)

**Q.** For `CCCCCCc1ccc(O)cc1O`, which outcome is on record?
**A.** inactive

**Q.** `CCOCCOCCOCCO` was tested. Which AC50 did it give?
**A.** 28.2 µM (active)

Molecular target: human Matrix Metalloproteinase-2 (MMP2), MMP2 (gene 4313) (UniProt P08253)
Assay: NVS_ENZ_hMMP2: NovaScreen (NVS) Enzymatic Assay for human Matrix Metalloproteinase-2 (MMP2) (AID 2283184)
How it was run: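 Cell-free recombinant MMP2 activity with a fluorescent substrate, read 1 h after dosing. Primary screen in duplicate at 25 uM; actives then run in concentration series; loss of signal fitted versus DMSO.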

Chain of human Matrix Metalloproteinase-2 (MMP2), MMP2 (gene 4313) (P08253 whole entry, looked up): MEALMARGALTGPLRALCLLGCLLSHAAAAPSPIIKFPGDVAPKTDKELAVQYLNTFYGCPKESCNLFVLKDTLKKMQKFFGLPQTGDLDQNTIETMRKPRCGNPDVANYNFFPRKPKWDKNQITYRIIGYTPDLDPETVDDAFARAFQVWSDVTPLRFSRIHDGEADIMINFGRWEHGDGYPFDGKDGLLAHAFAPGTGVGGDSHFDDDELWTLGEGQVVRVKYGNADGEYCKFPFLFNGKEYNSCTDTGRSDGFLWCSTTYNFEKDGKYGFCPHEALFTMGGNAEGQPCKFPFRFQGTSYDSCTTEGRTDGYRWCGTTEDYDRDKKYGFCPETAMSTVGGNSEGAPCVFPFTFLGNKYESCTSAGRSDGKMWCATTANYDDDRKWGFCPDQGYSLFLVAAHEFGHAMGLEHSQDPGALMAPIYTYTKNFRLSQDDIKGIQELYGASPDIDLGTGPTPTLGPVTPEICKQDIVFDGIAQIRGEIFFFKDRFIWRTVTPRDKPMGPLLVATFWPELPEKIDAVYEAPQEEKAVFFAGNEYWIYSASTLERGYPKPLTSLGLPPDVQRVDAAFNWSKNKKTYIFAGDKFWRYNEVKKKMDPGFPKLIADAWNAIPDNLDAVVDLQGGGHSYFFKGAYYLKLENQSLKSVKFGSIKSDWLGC

**Q.** Which AC50 does the source give for `COC(=O)CC(=O)OC` here?
**A.** 7.18 µM (active)

**Q.** For `CCCCC(CC)COC(=O)c1ccc(C(=O)OCC(CC)CCCC)cc1` (stereo not given), which outcome is on record?
**A.** inactive

**Q.** How did the outcome turn out when `C=CCCCCCCCCC(=O)O` was run?
**A.** inactive

Reference: PubChem BioAssay (EPA / NIEHS)
